Assay outcomes: PubChem BioAssay, National Center for Advancing Translational Sciences (NCATS)
PLK1 PBD block: blocks phosphopeptide binding to human PLK1 polo-box domain; P53350; Plk1 PBD binding of FITC phosphopeptide, fluorescence polarization; Potency, µM, usual class: inhibitors; 360,000 tested, 2.8% active; AID 720504; further: series mostly up to about 57 µM; nearly all actives have a fitted effect of over 65% in size
HP1b binding inh: HP1-beta chromodomain-methylated histone interaction inhibition | AlphaScreen HP1-beta / biotin-H3K9me3 peptide binding | Potency, µM (highest dose often 114 µM), hits mostly inhibitors | AID 540317 | 390,000 tested, 0.56% active | P83916; further: nearly all actives have a fitted effect of over 70% in size
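Compound inhibition of the preformed complex between 50 nM HP1-beta and 50 nM biotinylated H3K9me3 peptide was read by AlphaScreen. Buffer was PBS pH 7.4 with 0.01% Tween-20. Incubations ran 30 min at room temperature, with 10 ug/mL donor/acceptor beads.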
BAZ2B block: BAZ2B (human) inhibition; Q9UIF8; AlphaScreen BAZ2B-H3K14Ac peptide displacement; Potency, µM (titrated, usually from 114 µM), hits mostly inhibitors; 360,000 tested, 4.4% active; further: nearly all actives have a fitted effect of over 60% in size
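In this displacement format the biotinylated H3(5-23) peptide acetylated at Lys14 serves as ligand at 50 nM, with BAZ2B at 50 nM in PBS pH 7.4 containing 0.01% Tween-20. Donor and acceptor beads are 10 ug/mL final.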
G9a block: inhibitors of human histone lysine methyltransferase G9a; G9a H3K9 monomethylation, AlphaScreen, 2 h; Potency, µM (highest dose often 102 µM), hits mostly inhibitors; Q96KQ7; 350,000 tested, 8.8% active; further: nearly all actives have a fitted effect of over 75% in size
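G9a (20 nM) was preincubated 15 min with compound, then reacted 2 h at room temperature with 500 nM biotin-H3K9 peptide and 20 µM SAM. Monomethyl-H3K9 detected by AlphaScreen using anti-H3K9me1 antibody.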
JMJD2A Tudor inh: JMJD2A Tudor domain (human) inhibition; Potency, µM (top dose mostly 114 µM), actives largely listed as inhibitors; 390,000 tested, 4.4% active; AID 504339; O75164; AlphaScreen JMJD2A-Tudor / H3K4me3 peptide binding; further: nearly all actives have a fitted effect of over 50% in size
VDR inh: blocks the human vitamin D receptor. Potency, µM, hits mostly inhibitors. P11473. AID 504847. VDR-SRC2-3 peptide fluorescence polarization, 2 h. 400,000 tested, 0.93% active
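Fluorescence polarization assay of small-molecule disruption of VDR binding to coregulator peptide SRC2-3. Compounds and controls pin-transferred, then read after 2 h incubation at ambient room temperature.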
Each line names hits and unclear results; the compound was inactive in the other large screens. In the library only some 11% were active in any assay of this set; here they are far more common. The call rests on the fitted dose curve; in most records, active means well fitted curve in the direction sought with a large enough effect; inconclusive means small, poorly fitted or top-dose-only effect, or another doubt; inactive means no such curve, though single readings can be large; an effect the other way counts as inactive or inconclusive.

O=Cc1cc(N=Nc2ccccc2Cl)ccc1O	PLK1 PBD block inconclusive, HP1b binding inh inconclusive, BAZ2B block 10µM, G9a block 10µM, JMJD2A Tudor inh 25.1µM
Cc1cc(C)n2c(NC3CCCCC3)c(-c3ccccn3)nc2n1	none (no result: HP1b binding inh, BAZ2B block, G9a block, JMJD2A Tudor inh, VDR inh)
O=C(CSc1nc2ccccc2n1-c1ccccc1)Nc1ncc(Cl)cc1Cl	none
CC(=O)N1CCN(S(=O)(=O)c2cccc(C(=O)Nc3ccc(OC(F)F)cc3)c2)CC1	none
CCCNC(=O)C1(C)CCCN(Cc2ccccc2F)C1 (stereo unspecified)	none (no result: HP1b binding inh, BAZ2B block, G9a block, JMJD2A Tudor inh, VDR inh)
CCC(C)(C)NC(=O)C(c1ccccc1Cl)N(C(=O)CCC(=O)Nc1cc(C)on1)C(C)(C)C (stereo unspecified)	PLK1 PBD block inconclusive, JMJD2A Tudor inh 56µM
O=C(NC1CC1)C1CC(=O)N(c2cccc(Cl)c2Cl)C1 (stereo unspecified)	none
COc1ccc(/C(=N\Nc2ccccc2C(=O)O)c2ccccc2)cc1	PLK1 PBD block inconclusive, G9a block 35µM, JMJD2A Tudor inh inconclusive
CCC/C(=N\NC(=O)c1ccccc1C)c1ccccc1	none
Cc1ccccc1CSc1nc2ccsc2c(=O)n1CCC(C)C	none (no result: PLK1 PBD block)
O=C1N(Cc2cccnc2)C[C@@H]2C[C@@H](c3ccccc3C#Cc3ccccc3)N3CCC[C@@]123	G9a block 50µM
C/C(=N\Nc1ccc(Cl)c(C(=O)O)c1)c1cccc2ccccc12	PLK1 PBD block 26.7µM, HP1b binding inh 79.4µM, BAZ2B block inconclusive, G9a block 10µM, JMJD2A Tudor inh 56.2µM, VDR inh inconclusive
COc1ccccc1C(OC(=O)c1cccs1)C(=O)NCc1ccco1 (stereo unspecified)	BAZ2B block inconclusive, G9a block 45µM, VDR inh inconclusive
O=C(N/N=C/c1cccc2nccnc12)c1ccccc1O	BAZ2B block 28.2µM
COc1cc(Cl)c(C)cc1NC(=O)CSc1nc2c(c(=O)[nH]1)CCCC2	none (no result: PLK1 PBD block)
Cc1csc(CNC(=O)c2ccc(OC3CCN(CCc4ccccc4)CC3)cc2)n1	none
COc1ccc(-c2c3c(=O)n(C)c(=O)n(C)c3cn2Cc2ccccn2)cc1	BAZ2B block 50µM, G9a block inconclusive
S=c1[nH]nc(C2CCCCC2)n1Cc1ccccc1	G9a block 11µM, JMJD2A Tudor inh 35µM
COC(=O)[C@@]1(Cc2ccc(F)cc2)[C@H]2c3cc(C(=O)N4CCCC4)n(CCCNc4ncc(C(F)(F)F)cc4Cl)c3C[C@H]2CN1C(=O)c1ccccc1	G9a block 32µM, JMJD2A Tudor inh inconclusive
CCOC(=O)c1c(S(=O)(=O)NCCc2ccco2)c(C)n(C)c1C	none
CC(C)OCCCn1c(=O)c2ccccc2n2c(-c3ccc(F)c(F)c3)nnc12	BAZ2B block 50µM, G9a block inconclusive, JMJD2A Tudor inh inconclusive (no result: PLK1 PBD block)
CCOc1cccc(CN2CCN(CCCc3ccccc3)C(CCO)C2)c1O (stereo unspecified)	none (no result: G9a block)
COc1ccc2nc3cc(Cl)ccc3c(C#N)c2c1	G9a block 50µM
COc1cccc(C(=O)NCCS(=O)(=O)N2CC(C)CC(C)C2)c1 (stereo unspecified)	G9a block 25µM, VDR inh inconclusive
Clc1ccccc1OCCCCn1ccnc1	none
Cc1ccc2cccc(NC(=O)c3ccc(-c4ccc(Cl)cc4Cl)o3)c2n1	none (no result: PLK1 PBD block)
CC(C)C(=O)c1cn(CC(=O)NCc2ccc3c(c2)OCO3)c2ccccc12	PLK1 PBD block 24µM
Cc1ccc(O)c(C(=O)c2cnc3c(c2)CN(C)C(=O)N3)c1	G9a block inconclusive
CCCC(=O)C1=C(c2ccccc2)C(C#N)(C#N)C(C#N)=C1N	PLK1 PBD block 7.5µM, BAZ2B block 50µM, G9a block 25µM, JMJD2A Tudor inh inconclusive, VDR inh inconclusive
CN(C)CCC[C@]1(c2ccc(F)cc2)OCc2cc(C#N)ccc21	none
COCOc1c2c(c(OCOC)c3c(OCOC)cccc13)/C(=N/NS(C)(=O)=O)C1=C2CCCC1	none (no result: PLK1 PBD block, HP1b binding inh, BAZ2B block, G9a block, JMJD2A Tudor inh)
CCCOc1ccc(C(=O)NNC(=S)NC(=O)CC)cc1	G9a block 8.9µM, JMJD2A Tudor inh 32µM, VDR inh inconclusive
COCCCNC(=O)C1=CCN(S(=O)(=O)c2ccc(OC)cc2)CC1	none (no result: G9a block)
CCOc1ccc(NC(=O)N(Cc2c[nH]c3ccccc23)C2CCCCCC2)cc1	none (no result: PLK1 PBD block, BAZ2B block)
CC(=O)c1sc(NC(=O)c2ccc(Cn3cc(Br)cn3)o2)nc1C	G9a block 45µM
CC(C)(C)C(=O)N1CCn2c1nc1ccccc12	BAZ2B block 56µM
O=C(Nc1cc(C(F)(F)F)ccc1Cl)C(O)Cc1ccccc1 (stereo unspecified)	none (no result: PLK1 PBD block, HP1b binding inh, BAZ2B block, G9a block, VDR inh)
Cc1cccc(NC(=O)c2cc3c([nH]c2=O)CC(c2ccccc2)CC3=O)c1 (stereo unspecified)	none (no result: PLK1 PBD block)
COc1ccc(N2CCN(CCCNC(=O)C(=O)c3c(C)n(C)c4ccccc34)CC2)cc1	BAZ2B block 35.5µM, G9a block 39.8µM, JMJD2A Tudor inh inconclusive
CCc1ccc(NC(=O)C2CCC(CNS(=O)(=O)c3ccc4c(c3)CC(C)N4C(C)=O)CC2)cc1 (stereo unspecified)	none (no result: PLK1 PBD block)
C#CC[N+]1(CC#Cc2ccc(C)cc2)CCCCC1	G9a block inconclusive
Cn1cccc1C(=O)N1CCC2(CCCN(c3ncccn3)C2)CC1	none (no result: PLK1 PBD block, HP1b binding inh, BAZ2B block, JMJD2A Tudor inh)
COc1ccc(S(=O)(=O)NCCCC(=O)Nc2ccc(Sc3ccc(N)cc3)cc2)cc1	none (no result: PLK1 PBD block, HP1b binding inh, BAZ2B block, G9a block, JMJD2A Tudor inh)
COC(=O)C/C=C/[C@@H](C)[C@H](OC)c1c(Br)ccc2c1OCO2	none (no result: PLK1 PBD block, HP1b binding inh, BAZ2B block, G9a block, JMJD2A Tudor inh)
CN(C)c1ccc(/C=N/NC(=O)C[n+]2ccccc2)cc1	none (no result: BAZ2B block, G9a block)
CCOC(=O)c1c(-c2ccccc2)oc2cc(CN(C)C)c(O)c(CN(C)C)c12	JMJD2A Tudor inh 50µM (no result: BAZ2B block, G9a block)
O=S(=O)(CCOc1ccccc1)N1CCOCC1	G9a block 79µM
COc1ccc(CNC(=O)C2CCN(c3nnc(-n4cccc4CNc4ccc(C)cc4)s3)CC2)c(OC)c1	G9a block 1.4µM (no result: PLK1 PBD block)
S=C1NC2=C(CCCC2=C2SCCCS2)C(c2ccccc2)N1 (stereo unspecified)	BAZ2B block inconclusive, G9a block 0.79µM
Cc1cccc(C(=O)NCCc2n[nH]c(=S)n2C)c1	G9a block 11.2µM, JMJD2A Tudor inh inconclusive
COc1ccccc1OCC(=O)Nc1cc2c(cc1C(=O)O)OCCCO2	G9a block 7.9µM, JMJD2A Tudor inh 79µM
CC1CC=CC2C1C(=O)N(Cc1ccccc1)C2c1ccoc1 (stereo unspecified)	VDR inh inconclusive (no result: PLK1 PBD block, BAZ2B block, G9a block)
COc1ccccc1N1CCN(/N=C/C=C\c2ccccc2[N+](=O)[O-])CC1	HP1b binding inh 14µM, BAZ2B block 13µM, G9a block 8.9µM, JMJD2A Tudor inh 22µM
